# MsrA inhibitor: inhibits bovine methionine sulfoxide reductase A; purified bovine MsrA, absorbance read-out; inhibition, % at 15.5 µM; actives 0.75% (n = 360,000); AID 651718;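 also: 0% = vehicle wells with enzyme and 100% = reference inhibitor wells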
# PP5 inh: inhibitors of human protein phosphatase 5 (PP5); P53041; purified PP5c, OMFP substrate fluorescence; inhibition, % at 6.7 µM; actives 0.18% (n = 320,000);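 active = inhibition above the campaign's mean inhibition across all tested compounds plus 3 SD, cut at about 9.5% in these data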;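 also: 0% = DMSO only and 100% = 100 µM cantharidin control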
# bovine MsrA act: activators of bovine methionine sulfoxide reductase A | purified bovine MsrA, absorbance read-out | activation, % at 10.6 µM | actives 0.3% (n = 360,000); in the data active = activation above about 7.5%;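 also: 0% = vehicle and 100% = reference activator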
# ZTA DNA inh: ZTA (EBV) inhibition in EBNA-1 counter-screen | P03206 | actives 0.15% (n = 320,000) | ZTA-DNA binding, fluorescence polarization | inhibition, % at 11 µM | AID 2234; in the data active = inhibition above about 33%
# Target sequence (P03206 whole entry, looked up): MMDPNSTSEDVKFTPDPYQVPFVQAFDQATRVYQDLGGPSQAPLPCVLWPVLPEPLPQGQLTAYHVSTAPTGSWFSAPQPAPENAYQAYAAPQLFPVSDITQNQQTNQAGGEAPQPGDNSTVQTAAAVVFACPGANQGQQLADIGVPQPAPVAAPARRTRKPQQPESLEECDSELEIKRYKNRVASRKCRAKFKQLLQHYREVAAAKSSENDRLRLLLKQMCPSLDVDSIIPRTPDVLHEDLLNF
# PP1 inh: blocks human PP1-alpha phosphatase, a PP5 counter-screen; P62136; purified PP1alpha, OMFP fluorescence; actives 0.9% (n = 320,000); inhibition, % at 6.7 µM;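 active = inhibition above the mean inhibition of all tested compounds plus 3 SD, computed separately for each screening campaign, cut at about 15% in these data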
# Target sequence (P62136 whole entry, looked up): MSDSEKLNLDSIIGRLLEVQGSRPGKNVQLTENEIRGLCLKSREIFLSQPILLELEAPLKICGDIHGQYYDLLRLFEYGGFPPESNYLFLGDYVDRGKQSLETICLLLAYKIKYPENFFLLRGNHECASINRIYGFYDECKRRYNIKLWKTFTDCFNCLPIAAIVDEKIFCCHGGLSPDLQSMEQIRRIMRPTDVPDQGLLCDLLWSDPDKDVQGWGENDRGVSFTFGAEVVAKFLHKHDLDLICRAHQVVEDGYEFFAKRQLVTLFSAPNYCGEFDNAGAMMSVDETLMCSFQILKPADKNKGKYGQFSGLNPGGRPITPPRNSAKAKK
# EBNA-1 inh: blocks EBNA-1 binding to DNA | actives 0.34% (n = 300,000) | AID 1950 | EBNA-1 DNA binding, fluorescence polarization | inhibition, % at 14.8 µM; in the data active = inhibition above about 28%
# MsrA activ conf: bovine methionine sulfoxide reductase A activation confirmed; shares compounds with bovine MsrA act; purified bovine MsrA, absorbance read-out; activation, % at 10.6 µM; actives 12% (n = 1,000); in the data active = activation above about 4%;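 also: enzyme coupled to thioredoxin and thioredoxin reductase with NADPH; 0% = vehicle wells and 100% = reference activator wells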
# MsrA inh confirm: bovine MsrA inhibition, confirmed; shares compounds with MsrA inhibitor; purified bovine MsrA, absorbance read-out; inhibition, % at 15.5 µM; actives 41% (n = 2,300); AID 651822;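 also: coupled to thioredoxin reductase with NADPH and selenocystamine and DMSO as substrate; 0% = vehicle only and 100% = full effect of reference inhibitor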
# The depositor's hits bear a star; . = no result given. A selection: hits, their analogues and other compounds. The true share with any hit is near 2.3%. Rule as the data show it, unless noted: active = inhibition above about 4.5%; inactive = the rest.
SMILES,MsrA inhibitor,PP5 inh,bovine MsrA act,ZTA DNA inh,PP1 inh,EBNA-1 inh,MsrA activ conf,others
Cc1ccccc1Nc1c(N)c(=O)oc2ccccc12,6.1*,2,2,3,3,-4,.,MsrA inh confirm=7.8*
CCOC(=O)CN1C(=O)S/C(=C/c2ccc3c(c2)n(C)c(=O)n3C)C1=O,0,0,-5,-6,-3,-1,.,
O=C(N/N=C/c1ccc[nH]1)c1cccnc1,5.7*,2,-5,14,2,-1,.,MsrA inh confirm=5.2*
COc1cc2c(cc1OC)C(=O)C(Br)CC2 (configuration not stated),.,.,14*,.,.,.,-3,
O=S(=O)(Nc1cc(Sc2ncn[nH]2)c(O)c2ccccc12)c1ccccc1,63*,.,14*,.,.,.,1,MsrA inh confirm=0
CCOC(=O)c1c(C)n(S(=O)(=O)c2ccc(C)cc2)c2ccc(O)c(C(=O)O)c12,-1,3,4,22,2,13,.,
O=C(Nc1ccon1)c1ccc(N2CCCCC2)c([N+](=O)[O-])c1,0,2,-2,13,-1,-4,.,
CCN(CC)CCNC(=O)c1cn(CC)c2cc(N3CCN(C)CC3)c(F)cc2c1=O,0,0,-9,9,-2,0,.,
O=C1C(Cl)=C(NCCCN2CCOCC2)C(=O)N1CCc1ccccc1,27*,2,0,-6,3,9,.,MsrA inh confirm=25*
CCc1cccc(NC(=O)c2cccc3c2C(=O)N(C2CCCCC2)C3)c1,.,0,8.6*,-9,0,-6,-1,
O=[N+]([O-])c1ccc(-[n+]2nc(-c3ccccc3)nn2-c2ccccc2)cc1,26*,1,7.8*,-2,-3,-10,4.8*,MsrA inh confirm=25*
Cc1onc(C(=O)N2C(C)CCCC2C)c1[N+](=O)[O-] (configuration not stated),1,0,8.8*,7,0,-2,-1,
O=C1C(Cl)=C(NCc2cccnc2)C(=O)c2ccccc21,0,2,12*,5,-1,-15,6.1*,
Cc1ccc(NS(=O)(=O)c2ccc3c(c2)C(=O)c2ccccc2C3=O)c(C)c1,10*,2,12*,2,3,-4,5.8*,MsrA inh confirm=32*
Cc1ccc(S(=O)(=O)N2CCC(C(=O)NCCCOC(C)C)CC2)cc1,-1,2,7.7*,6,-5,0,0,
FC(F)(F)c1cnc(Sc2ncn[nH]2)c(Cl)c1,0,0,-1,-5,0,4,.,
CC(C)NCC(O)c1ccc(NS(C)(=O)=O)cc1 (configuration not stated),3,-1,7.8*,6,-5,6,-3,
CCc1ccc(S(=O)(=O)Nc2ccc(O)c3c(=O)cc(-c4ccccc4Cl)oc23)cc1,3,4,-10,-6,11,8,.,
CC(C)Oc1cc(NC(=O)CS(=O)CC(=O)N(C)C)c(Cl)cc1Cl (configuration not stated),-1,3,-3,-2,-2,5,.,
O=C(NCCCN1CCN(CCCNC(=O)c2ccc3c(c2)OCO3)CC1)c1ccc2c(c1)OCO2,-1,1,-1,3,-3,-17,.,
CCN(C(=O)COC(=O)c1cc([N+](=O)[O-])ccc1N1CCOCC1)c1ccccc1,9.8*,0,-1,6,-8,.,.,MsrA inh confirm=5.5*
O=C1NC(=O)/C(=C\c2ccc(O)cc2O)S1,2,-2,-8,-2,3,-12,.,
CCCC(=O)Nc1ccc(C(=O)COC(=O)C2=COCCO2)cc1,0,.,8.1*,.,.,.,0,
Cc1cc(C)n(CCc2nc(-c3ccc(C(C)(C)C)cc3)cs2)n1,0,6,9.3*,7,1,0,-4,
C=CCn1cc(C(=O)OCC)c(=O)c2cc(F)c(F)cc21,0,1,-1,12,-6,8,.,
SMILES,MsrA inhibitor,PP5 inh,bovine MsrA act,ZTA DNA inh,PP1 inh,EBNA-1 inh,MsrA activ conf,others
COc1cc(/C=C/C(=O)Nc2cccc(S(=O)(=O)N3CCOCC3)c2)ccc1OCC#N,2,2,-9,8,-3,.,.,
C=CCN(c1cccc(C(F)(F)F)c1)S(=O)(=O)c1cccc(C(=O)OCC(=O)Nc2ccccc2)c1,2,5,8.3*,-1,5,13,-1,
C[C@H]1CN=C(N(C)C)N1CC1CCC(C(C)(C)C)CC1 (some centres not stated),0,-2,0,8,-1,0,.,
Cc1ccc(OCC(=O)N/N=C\c2c(C)[nH]n(-c3ccccc3)c2=O)c([N+](=O)[O-])c1,2,1,11*,-9,5,6,-1,
COCCN(CCOC)Cc1cc(=O)oc2cc(C)ccc12,1,.,12*,.,.,.,-1,
Cn1c(COc2ccccc2O)[n+](C)c2ccccc21,0,-1,-7,-2,-3,0,.,
CCCCN(C(C)=O)c1c(CC)nc2ccc(C(=O)Nc3cccc(OCC(=O)N(C)C)c3)cn12,0,.,-6,.,.,.,.,
O=C(N/C(=C/c1ccc(Br)cc1)C(=O)N1CCCCC1)c1ccccc1F,-1,-1,-3,-8,0,0,.,
CC(OC(=O)c1ccc(NC(=O)CC#N)cc1)C(=O)NC(c1ccccc1)c1ccccc1 (configuration not stated),-1,.,-3,.,.,.,.,
COc1cccc(C2C(C(=O)c3ccc(C)o3)=C(O)C(=O)N2c2cc(C)on2)c1 (configuration not stated),2,0,-4,9,3,5,.,
CCN(CC)S(=O)(=O)c1cccc(C(=O)N/N=C/c2cc(OC)c(O)c(OC)c2)c1,3,1,-5,-12,0,6,.,
OCC(O)/C=N/Nc1nc(N2CCCCC2)nc(N2CCCCC2)n1 (configuration not stated),0,0,-11,3,2,9,.,
COc1ccc(C(CNC(=O)c2cc(SC)ccc2Cl)N(C)C)cc1 (configuration not stated),0,0,-12,-3,0,5,.,
CC1OC2CC(=O)OC2C2=C1C(=O)c1c(O)cccc1C2=O (configuration not stated),8.5*,.,17*,.,.,.,11*,MsrA inh confirm=6.8*
CCC(=O)/C=C1/Sc2ccc(OC)cc2N1CCO,4,2,-5,0,2,-3,.,
COC(=O)C1=C(C)N(C)C(=NCc2ccc(OC)cc2)NC1c1cccc(C(F)(F)F)c1 (configuration not stated),-2,.,.,.,.,.,.,
CCCCCc1c(C)nc(Nc2ccc(F)cc2)[nH]c1=O,-1,1,9.8*,21,1,-1,1,
COCCN1Cc2cc(C(=O)OC)c3c(c2C1=O)c1cc(F)ccc1n3C(=O)c1ccccc1,0,.,.,.,.,.,.,
COc1cc(C2Nc3ccc4ccccc4c3C3=C2C(=O)CC(C)(C)C3)ccc1OCC(=O)O (configuration not stated),2,-1,-5,9,-2,13,.,
COc1cc(C=O)ccc1OCCOCCOc1ccc(Cl)cc1,1,3,-2,-1,3,1,.,
O=C(/C=C/c1cccs1)Nc1ccc(S(=O)(=O)Nc2ncccn2)cc1,4.7*,1,-7,7,-2,0,.,MsrA inh confirm=4
Nc1cc(=O)[nH]c(=O)n1CC1CC1,0,-3,-7,2,-1,4,.,

# Assay outcomes deposited in PubChem by The Scripps Research Institute Molecular Screening Center.
